Results taken from PubChem BioAssay (EPA / NIEHS).
A structure can be active in one record and inactive in another. Active and inactive are the calls of the source. The calls were made as follows: active = hit-call score of the fitted dose curve at least 0.9, where 1 is the maximum; inactive = score below 0.9.

Read-out: Thrombomodulin, THBD (gene 7056)
Assay: BSK_3C_Thrombomodulin: BioMAP Diversity Plus: 3C Assay for Thrombomodulin Biomarker Activity (AID 2283029)
Conditions: primary human endothelial cells (HUVEC); actives raise or lower the signal
Procedure: BSK_3C is a cell-based, multiplexed-readout assay that uses umbilical vein endothelium, a human vascular primary cell, with measurements taken at 24 hours after chemical dosing in a 96-well plate.BSK_3C_Thrombomodulin is an assay component measured in the BSK_3C assay. It measures Thrombomodulin antibody related to regulation of gene expression using ELISA technology.Data from the assay component BSK_3C_Thrombomodulin was analyzed into 1 assay endpoint. This assay endpoint, BSK_3C_Thrombomodulin, was analyzed with bidirectional fitting relative to DMSO as the negative control and baseline of activity. Using a type of binding reporter, gain or loss-of-signal activity can be used to understand changes in the signaling as they relate to the gene THBD. Furthermore, this assay endpoint can be referred to as a primary readout, because this assay has produced multiple assay endpoints where this one serves a signaling function. To generalize the intended target to other relatable targets, this assay endpoint is annotated to the gpcr intended target family, where the subfamily is rhodopsin-like receptor.
The levels of cell surface (or secreted, indicated by the prefix "s") biomarker endpoints were measured by ELISA. Overt cytotoxicity to cells in confluent adherent cultures (all systems other than the BT system) was assessed by measuring total protein levels using sulforhodamine B (SRB) staining in parallel cultures at the time of biomarker measurements, indicated as SRB endpoints. For proliferation assays for adherent cell types, individual cell types are cultured at sub-confluence and relative cell numbers quantified by SRB staining at time points optimized for each system (48 h: 3C and CASM3C systems; 72 h: BT and HDF3CGF systems; 96 h: SAg system). SRB was performed by staining cells with 0.1% SRB after fixation with 10% TCA and reading wells at 560 nm.Viability and proliferation of PBMC (T cells) was quantified by Alamar Blue reduction for the SAg and BT systems. For PBMC viability (referred to as PBMC Cytotoxicity within the assay endpoint names), cells were plated (75,000/well in a 96-well plate) and then chemical samples added for 1 h before addition of activators, SEB and TSST-1 (20 ng/mL final concentration each). Cells were incubated for 90 h. Then, Alamar Blue (20 uL/well) (Invitrogen, Cat DAL1100) was added for 6 h, and the plates were read with a fluorescence microplate reader at 546/580 nm (excitation/emission). For PBMC proliferation, cells were plated and activated as above but incubated for only 16 h prior to addition of Alamar Blue. Plates were read after 6 h.

| SMILES | outcome | AC50 |
| --- | --- | --- |
| NCC(F)(F)C(F)(F)C(F)(F)C(F)(F)C(F)(F)C(F)(F)C(F)(F)F | inactive | – |
| CCCCOCCO | inactive | – |
| CC[C@H](C)[C@@H](C(=O)O)n1sc2ccccc2c1=O | inactive | – |
| CCCCCCC(=O)O | inactive | – |
| CCN(CC)CCNc1ccc(CNC=O)c2sc3ccc(OC)cc3c(=O)c12 | inactive | – |
| CC(=O)CC(C)(C)O | inactive | – |
| OC1CCCCC1 | inactive | – |
| COC(=O)CCCCC(=O)OC | inactive | – |
| CC(C)(C)c1cc(C(C)(C)C)c(O)c(C(C)(C)C)c1 | – | 6.29 µM (active) |
| O=c1c(-c2ccc(O)cc2)coc2cc(O)ccc12 | inactive | – |
| CC1=C(/C=C/C(C)=C/C=C/C(C)=C/C(=O)O)C(C)(C)CCC1 | inactive | – |
| CC[C@H](c1ccc(O)cc1)[C@@H](CC)c1ccc(O)cc1 | – | 31 µM (active) |
| NC(=O)N1C(=O)C(C(=O)c2cc(Cl)cs2)c2cc(F)c(Cl)cc21 (stereo unspecified) | inactive | – |
| CCCCCCCCOC(=O)CCCCCCCCC(=O)OCCCCCCCC | inactive | – |
| c1ccc2c(c1)Cc1ccccc1-2 | inactive | – |
| CN1CCN(c2ccccc2/C=C2\SCCN(c3ccc(Cl)c(Cl)c3)C2=O)CC1 | inactive | – |
| Nc1cccc2c(N)cccc12 | inactive | – |
| CC(C)(C)c1cccc(C(C)(C)C)c1O | inactive | – |
| CCCCCCCCCCCCCCCS(=O)(=O)Oc1ccccc1 | inactive | – |
| O=C(O)Cc1cc(I)c(Oc2cc(I)c(O)c(I)c2)c(I)c1 | inactive | – |

| SMILES | outcome | AC50 |
| --- | --- | --- |
| OC1CCC(C2CCCCC2)CC1 (stereo unspecified) | inactive | – |
| Oc1cccc(O)c1 | inactive | – |
| Cc1oc(-c2ccccc2)nc1CCOc1ccc(C[C@H](Nc2ccccc2C(=O)c2ccccc2)C(=O)O)cc1 | inactive | – |
| CN(C)C=O | inactive | – |
| O=C(O)c1ccccc1C(c1ccc(O)cc1)c1ccc(O)cc1 | inactive | – |
| CC(O)CO (stereo unspecified) | inactive | – |
| c1ccc2cc3c(ccc4ccccc43)cc2c1 | inactive | – |
| O=C(OCCOCCOC(=O)c1ccccc1)c1ccccc1 | inactive | – |
| CCC(=C(c1ccc(O)cc1)c1ccc(OCCN(C)C)cc1)c1ccccc1 | – | 12.8 µM (active) |
| CCC(C)(C)C1CCC(O)CC1 (stereo unspecified) | inactive | – |
| OCCC(F)(F)C(F)(F)C(F)(F)C(F)(F)C(F)(F)C(F)(F)C(F)(F)C(F)(F)F | inactive | – |
| COCC(C)OCC(C)O (stereo unspecified) | inactive | – |
| C#C[C@]1(O)CC[C@H]2[C@@H]3CCC4=CC(=O)CC[C@@H]4[C@H]3CC[C@@]21C | inactive | – |
| CCCCC(CC)COC(=O)CCCCC(=O)OCc1ccccc1 (stereo unspecified) | inactive | – |
| Cc1cc(C)c(O)c(C)c1 | inactive | – |
| CCCCCCCC(=O)O | inactive | – |
| COCC(C)O (stereo unspecified) | inactive | – |
| CCOC(=O)CC(O)(CC(=O)OCC)C(=O)OCC | inactive | – |
| CN1CCC[C@H]1c1cccnc1 | inactive | – |
| FC(F)(I)C(F)(F)C(F)(F)C(F)(F)C(F)(F)C(F)(F)I | inactive | 30 µM (active) [middle of 4 runs] |
